A selection: hits, their analogues and other compounds. The true share with any hit is near 1.7%.
PTHR1 ag = qHTS for PTHR1 Agonists: Primary Screen; 0.075% of 410,000 active; AID 743266, 2014; HEK293 GP2 PTHR1 cells, GloSensor cAMP luminescence, 1 h; Potency, µM (titrated, usually from 115 µM), for inactives: at the top dose activation, usual class: activators; also: potency is read from the fitted curve at half-maximal effect; nearly all actives have a fitted effect of over 55% in size
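HEK-293-derived GP2 cells expressing PTHR1 and a GloSensor cAMP reporter, 3,000/well, plated overnight, given luciferin plus IBMX (each 0.5 mM as added) for 1 h at 37 °C, then compound for 1 h at 37 °C. Luminescence was read after 15 min at room temperature.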
GLP1R cytotox = qHTS of GLP-1 Receptor Inverse Agonists: Cytotox Screen; 0.13% of 410,000 active; HEK293 cAMP-luciferase reporter cells, luminescence, 24 h; Potency, µM (top dose mostly 38.3 µM), for the others: at the highest dose activity change, negative = inhibition, most hits filed as inhibitors; AID 624418, 2012;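 also: loss of luciferase light is scored as toxicity; potency is read from the fitted curve at half-maximal effect; % is scaled to controls: 0 for no effect and ±100 for the full control effect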
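A 23 nL compound transfer followed 12 hours of cell culture at 37 deg C; exposure then lasted 24 hr. Luciferase assay detection reagent was dispensed and plates read for luminescence after a 12 min room-temperature wait.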
GLP-1R inv ag = qHTS of GLP-1 Receptor Inverse Agonists (Inhibition Mode). Glucagon-like peptide 1 receptor (Homo sapiens), P43220. HEK293 GLP-1R CRE-luciferase, luminescence, 24 h; GLP-1R form is constitutively active. Potency, µM (titrated, usually from 38.3 µM), inactives show at the highest dose activity change, negative = inhibition, usual class: inhibitors. 1.6% of 410,000 active. AID 624417, 2012; also: potency is read from the fitted curve at half-maximal effect; % is scaled to controls: 0 for no effect and ±100 for the full control effect; nearly all actives have a fitted effect of over 55% in size
Target sequence (P43220 whole entry, looked up): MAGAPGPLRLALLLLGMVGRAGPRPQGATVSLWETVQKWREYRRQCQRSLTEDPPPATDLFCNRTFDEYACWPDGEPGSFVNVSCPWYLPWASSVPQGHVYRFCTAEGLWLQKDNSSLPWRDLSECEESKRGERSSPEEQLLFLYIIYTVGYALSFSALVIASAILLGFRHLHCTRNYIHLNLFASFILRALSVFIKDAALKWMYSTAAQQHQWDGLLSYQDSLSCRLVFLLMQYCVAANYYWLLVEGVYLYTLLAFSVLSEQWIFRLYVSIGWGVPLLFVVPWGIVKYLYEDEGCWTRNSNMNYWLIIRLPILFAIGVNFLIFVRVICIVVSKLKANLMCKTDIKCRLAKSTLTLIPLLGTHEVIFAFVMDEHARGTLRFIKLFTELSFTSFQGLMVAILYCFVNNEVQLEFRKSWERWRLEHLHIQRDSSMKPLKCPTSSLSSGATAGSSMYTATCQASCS
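Stable HEK293 clone (constitutively active GLP-1R + cAMP-response luciferase); 200 cells/uL plated, 12 h pre-culture, compound 24 hr, 37 deg C/5% CO2; detection reagent 12 min RT; luminescence.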
GLP-1R agonist = qHTS of GLP-1 Receptor Agonists. Glucagon-like peptide 1 receptor (Homo sapiens), P43220. HEK293 GLP-1R CRE-luciferase, luminescence, 4-6 h; cells express a hypersensitive GLP-1R form. Potency, µM (titrated, usually from 45.6 µM), for inactives: at the highest dose activation, hits mostly activators. 0.007% of 380,000 active; also: potency is read from the fitted curve at half-maximal effect; % of control where 0% means no effect
Pin1 inhibitor = qHTS Assay to Find Inhibitors of Pin1; Peptidyl-prolyl cis-trans isomerase NIMA-interacting 1 (Homo sapiens), Q13526; 0.009% of 390,000 active; Pin1 FP peptide displacement, HiFluor488, 10 min; Potency, µM (doses to about 115 µM), without a hit: at the top dose activity, negative = inhibition, actives largely listed as inhibitors; AID 504891, 2011; active = well fitted inhibition curve with a large enough effect in the polarisation, with a control signal flat, not every such curve was filed as active; inconclusive = small, poorly fitted or top-dose-only effect, or effect the other way, or a change in a side signal; inactive = no such curve, though single readings can be large or run the other way; the % refers to the polarisation; also: potency is read from the fitted curve at half-maximal effect; % is scaled to controls: 0 for no effect and ±100 for the full control effect
Target sequence (Q13526 whole entry, looked up): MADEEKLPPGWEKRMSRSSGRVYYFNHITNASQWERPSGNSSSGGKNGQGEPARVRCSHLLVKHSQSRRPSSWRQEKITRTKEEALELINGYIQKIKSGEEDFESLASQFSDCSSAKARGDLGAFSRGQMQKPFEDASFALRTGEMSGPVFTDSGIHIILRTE
miR-21 reporter = qHTS Assay for Modulators of miRNAs and/orActivators of miR-21 | HeLa miR-21 FLuc reporter, luciferase, 48 h | Potency, µM (top dose mostly 38.3 µM), without a hit: at the highest dose activity change, positive = activation, actives largely listed as activators | 340,000 tested, under 10 active | AID 2288, 2010;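 also: % of control where 0% means no effect; miR-21 action dims this reporter so a rising signal means less miR-21 action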
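HeLa miR-21-FLuc reporter line, endogenous miR-21; 2000 cells/well in DMEM/10% FBS; compound titration up to ~40uM final, 48 h, 37 degree Celsius; luciferase detection reagent, 15 min lysis, CCD luminescence.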
* = called active by the depositor; ! = a repeat was not active; [ ] = remark or other dose. Unless noted, calls follow the shape of the dose curve; as a rule, active = well fitted curve in the direction sought with a large enough effect; inconclusive = small, poorly fitted or top-dose-only effect, or another doubt; inactive = no such curve, though single readings can be large; an effect the other way counts as inactive or inconclusive.

Results for COc1cccc(-c2nnc(SCC(=O)N3CCOCC3)o2)c1 ?
PTHR1 ag: -10%; GLP1R cytotox: -3%; GLP-1R inv ag: 1%; GLP-1R agonist: -4%; Pin1 inhibitor: 1%; miR-21 reporter: -34%

What do the screens show for `COc1ccc2[nH]cc(CCNC(=S)NCCc3ccccc3)c2c1`?
PTHR1 ag: -3%; GLP1R cytotox: inconclusive; GLP-1R inv ag: 8.9µM*; GLP-1R agonist: 12%; Pin1 inhibitor: 1%; miR-21 reporter: -5%

Results for Cc1ccc(S(=O)(=O)Nc2ccc3c4c(cccc24)CC3)c(C)c1 ?
PTHR1 ag: -7%; GLP1R cytotox: -27%; GLP-1R inv ag: inconclusive; GLP-1R agonist: 15%; Pin1 inhibitor: 9%

Results for CC(O)CNc1nc2ccccc2n1-c1ncnc2sc3c(c12)CCC3 (stereo not given) ?
PTHR1 ag: -20%; GLP1R cytotox: inconclusive; GLP-1R inv ag: 10µM*; GLP-1R agonist: 0%; Pin1 inhibitor: -2%; miR-21 reporter: 9%

How did CC(NC(=O)c1ccc(F)cc1)c1ccc2c(c1)CCCC2 (stereo not given) do in these assays?
PTHR1 ag: -14%[57.5 µM]; GLP1R cytotox: 1%; GLP-1R inv ag: 10µM*; GLP-1R agonist: 1%; Pin1 inhibitor: 0%; miR-21 reporter: -8%

How did COC(=O)c1ccccc1NC(=O)c1noc2c1CSc1ccccc1-2 do in these assays?
PTHR1 ag: inactive; GLP1R cytotox: 10%; GLP-1R inv ag: 7%; Pin1 inhibitor: 17%; miR-21 reporter: -3%

What do the screens show for `CO/N=C(/C(=O)N[C@@H]1C(=O)N2C(C(=O)O)=CCS[C@H]12)c1csc(N)n1`?
GLP-1R agonist: -3%

How did Cc1ccc(-c2nc3cnccn3c2Nc2ccc(C(C)C)cc2)o1 do in these assays?
Pin1 inhibitor: 30%

What do the screens show for `O=C(CN1CCN(c2ccc(Cl)cc2)CC1)Nc1ccc(F)c(F)c1`?
PTHR1 ag: -14%; GLP1R cytotox: 5%; GLP-1R inv ag: 2.8µM*; GLP-1R agonist: -12%; Pin1 inhibitor: 4%; miR-21 reporter: 9%

What do the screens show for `COc1ccc(CN2C[C@H](Cc3ccccc3)[C@@H](CC(=O)Nc3ccccc3)C2=O)cc1`?
PTHR1 ag: -33%; GLP1R cytotox: -4%; GLP-1R inv ag: 8.9µM*; GLP-1R agonist: 14%; Pin1 inhibitor: 4%; miR-21 reporter: 18%

Results for COc1ccc(-c2nn3c(-c4cc(-c5ccccc5)n[nH]4)nnc3s2)cc1OC ?
Pin1 inhibitor: 3%

Results for Cc1ccc(NC(=O)N2CCCN(Cc3ccc(F)cc3)C2)cc1C ?
PTHR1 ag: inactive; GLP1R cytotox: inconclusive; GLP-1R inv ag: 4µM*; GLP-1R agonist: -12%; Pin1 inhibitor: -2%; miR-21 reporter: -18%

What do the screens show for `C=CCn1c(CSc2ccccc2[N+](=O)[O-])n[nH]c1=S`?
PTHR1 ag: inactive; GLP1R cytotox: -22%; GLP-1R inv ag: -23%; GLP-1R agonist: 0%; miR-21 reporter: -18%

What do the screens show for `Cc1ccc(Nc2ncc(C(=O)N3CCN(c4ccc(F)cc4)CC3)c3ccccc23)cc1Cl`?
PTHR1 ag: -24%; GLP1R cytotox: 6%; GLP-1R inv ag: 2.8µM*; GLP-1R agonist: -2%; Pin1 inhibitor: inconclusive; miR-21 reporter: inconclusive

How did C[C@@H]1C[C@H]2[C@@H]3CCC4=CC(=O)C=C[C@]4(C)[C@@]3(F)C(O)C[C@]2(C)[C@@]1(O)C(=O)CO (stereo not given in full) do in these assays?
Pin1 inhibitor: 1%

Results for CCOc1cc(/C=C2/C(=O)NN(c3cccc(Cl)c3)C2=O)ccc1O ?
PTHR1 ag: -24%; GLP1R cytotox: -19%; GLP-1R inv ag: inconclusive; GLP-1R agonist: 0%; Pin1 inhibitor: -9%; miR-21 reporter: 4%

How did C[C@@H]1NC(=O)c2cc([N+](=O)[O-])cc(I)c2OCC[C@@H](C(N)=O)NC(=O)[C@H](CCCCN)NC1=O do in these assays?
PTHR1 ag: inactive; GLP1R cytotox: 0%; GLP-1R inv ag: 6%; GLP-1R agonist: -1%; Pin1 inhibitor: -2%; miR-21 reporter: 4%

How did O=C1CC(/C=C/c2ccncc2)=Nc2ccccc2N1 do in these assays?
PTHR1 ag: -31%; GLP1R cytotox: -24%; GLP-1R inv ag: 2.5µM*; GLP-1R agonist: 4%; Pin1 inhibitor: -6%; miR-21 reporter: 14%

What do the screens show for `CCOc1ccc(C(=O)O/N=C(\N)c2ccccn2)cc1`?
PTHR1 ag: -46%; GLP1R cytotox: inconclusive; GLP-1R inv ag: 2.5µM*; GLP-1R agonist: -8%; Pin1 inhibitor: 0%; miR-21 reporter: inconclusive

How did Cc1nn(-c2nc3ccccc3n2Cc2ccccc2)c2c1C(=O)CC(C)(C)C2 do in these assays?
PTHR1 ag: inactive; GLP1R cytotox: -14%; GLP-1R inv ag: 2.2µM*; GLP-1R agonist: -4%; Pin1 inhibitor: 27%; miR-21 reporter: -1%

What do the screens show for `COc1ccc(S(=O)Cc2ccc(C(=O)N3CCN(c4cccc(C)c4C)CC3)o2)cc1` (stereo not given)?
PTHR1 ag: -9%; GLP1R cytotox: 2%; GLP-1R inv ag: 7.1µM*!; GLP-1R agonist: -5%; Pin1 inhibitor: -3%; miR-21 reporter: 22%

What do the screens show for `CC(=O)Nc1ccc(/C(C)=N/Nc2nc(N3CCOCC3)nc(N3CCOCC3)n2)cc1`?
PTHR1 ag: inactive; GLP1R cytotox: 33%[7.66 µM]; GLP-1R inv ag: -12%[7.66 µM]; GLP-1R agonist: 11%; Pin1 inhibitor: -16%; miR-21 reporter: -7%

Results for COc1ccc(OCCNC(=O)c2cccc(Oc3ccc(C(F)(F)F)cc3[N+](=O)[O-])c2)cc1 ?
PTHR1 ag: -36%; GLP1R cytotox: inconclusive; GLP-1R inv ag: 4.5µM*; GLP-1R agonist: 11%; Pin1 inhibitor: -6%; miR-21 reporter: 17%

What do the screens show for `COc1cccc(-n2cc(C(=O)Nc3ccccc3C(N)=O)c3ccccc3c2=O)c1`?
PTHR1 ag: -1%; GLP1R cytotox: -13%; GLP-1R inv ag: 1%; Pin1 inhibitor: 19%; miR-21 reporter: -18%

High-throughput results deposited in PubChem by National Center for Advancing Translational Sciences (NCATS).
